Screening results deposited in PubChem by several laboratories.
Hits are enriched below; roughly 4.2% of the tested compounds scored in any of these assays.
NLRP3 yeast inh = NALP3 inflammasome inhibitors in reconstituted yeast, primary screen, luminescence, uHTS; Yeast reconstituted NLRP3/ASC/caspase-1, beta-gal luminescence, 24 h; inhibition, % at 10 µM; 330,000 compounds, 0.39% hits; AID 2825, 2010;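 active = inhibition of 50% or more; inactive = inhibition below 50%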;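 also: plate controls were induced DMSO wells for no effect and uninduced yeast grown without galactose for full effect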
tim10-1 inh = growth inhibitors of tim10-1 mutant yeast, primary screen, luminescence, uHTS; AID 463190, 2010; inhibition, % at 20 µM; 330,000 compounds, 2.2% hits; S. cerevisiae tim10-1 ts strain growth, BacTiter-Glo, 24 h;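 active = inhibition of at least 40%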;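 also: mutant grown at 25 °C; 0% = DMSO wells with yeast and 100% = wells holding no yeast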
V-ATPase pHluor = regulators of yeast V-ATPase proton pumping, primary screen, pHLuorin cytosolic pH fluorescence; S. cerevisiae; response, % at 10 µM; 350,000 compounds, 0.37% hits; AID 504577, 2011; in the data active = response mostly above about 7.3%, no sharp cut-off; inactive = mostly below about 5.4%; also: actives read high
tim23-1 inh = growth inhibitors of tim23-1 mutant yeast, primary screen, luminescence, uHTS; inhibition, % at 20 µM; 330,000 compounds, 1.3% hits; S. cerevisiae tim23-1 growth, BacTiter-Glo luminescence, 24 h;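 active = growth inhibition of the mutant yeast at or above 50%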;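 also: temperature-sensitive mutant grown at 25 °C; plate controls were DMSO-treated mutant yeast for no effect and medium wells lacking yeast for full effect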
NALP1 yeast inh = NALP1 inflammasome inhibitors in reconstituted yeast, colorimetric, S. cerevisiae, triplicate retest; 280,000 compounds, 0.61% hits; S. cerevisiae NALP1/ASC/caspase-1 growth, X-gal OD620, 72 h; AID 2071, 2009; inhibition, % at 10 µM; in the data active = inhibition mostly above about 24%, no sharp cut-off; inactive = mostly below about 32%
TIM10 inh = growth inhibitors of isogenic TIM10 control yeast, primary screen, counter-screen for tim10-1 yeast inhibitor project, luminescence, uHTS | S. cerevisiae TIM10 strain growth, BacTiter-Glo luminescence, 24 h | inhibition, % at 10 µM | 330,000 compounds, 1.4% hits | AID 463195, 2010;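 active = inhibition of 40% or more at the single tested concentration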;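 also: wild-type TIM10 isogenic control strain grown at permissive 25 °C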
tim10-1 conf = growth inhibitors of tim10-1 mutant yeast, confirmation, single concentration, luminescence, S. cerevisiae; inhibition, % at 20 µM; 7,400 compounds, 56% hits; AID 463213, 2010; S. cerevisiae tim10-1 ts strain growth, BacTiter-Glo, 24 h; shares compounds with tim10-1 inh;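 active = inhibition of yeast growth at or above a set limit in either of two repeat tests at 20 µM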;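 also: tim10-1 mutant grown at permissive 25 °C to find synthetic lethal compounds; 0% = DMSO yeast wells and 100% = medium wells without yeast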
tim10 confirm = growth inhibitors of wild-type TIM10 yeast, confirmation, counter-screen for tim10-1 synthetic lethality project, single concentration, luminescence, S. cerevisiae | shares compounds with TIM10 inh | S. cerevisiae tim10 strain growth, BacTiter-Glo luminescence, 24 h | inhibition, % at 10 µM | 4,600 compounds, 63% hits;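 active = inhibition of yeast growth at or above a set limit in either of two replicates at 10 µM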;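 also: this counterscreen used the strain with wild-type TIM10; 0% = yeast with DMSO and 100% = medium wells lacking yeast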
* = called active by the depositor.

CC(=O)c1ccc(N2CCN(C(=O)c3cc(-c4cccnc4)nc4ccc(Br)cc34)CC2)cc1 was read as NLRP3 yeast inh 15.2, tim10-1 inh 34.4, V-ATPase pHluor 2.9, tim23-1 inh 9.8, NALP1 yeast inh 7.8 and TIM10 inh 14.8.
For CCOC(=O)c1ccc(NC(=S)N2CCN(C)CC2)cc1 the results were NLRP3 yeast inh 5.0, tim10-1 inh -16.3, V-ATPase pHluor -1.0, tim23-1 inh 1.2, NALP1 yeast inh 6.5 and TIM10 inh -4.8.
For CC(CCN1CCC(CN2C(=O)C(=O)NC[C@@H]2Cc2ccccc2)CC1)c1ccccc1 (some centres undefined) the results were V-ATPase pHluor -0.4.
Screening COc1ccc(C(=O)CN2C3=NCCCN3c3ccccc32)cc1OC returned NLRP3 yeast inh 8.9, tim10-1 inh 3.0, V-ATPase pHluor 4.8, tim23-1 inh 6.0, NALP1 yeast inh 22.3 and TIM10 inh 5.6.
For C=CCc1cccc(/C=N/NC(=O)CNc2ccccc2OC)c1O the results were NLRP3 yeast inh 3.9, tim10-1 inh 47.0*, V-ATPase pHluor -4.9, tim23-1 inh 24.9, NALP1 yeast inh 0.4, TIM10 inh 96.7*, tim10-1 conf 29.8 and tim10 confirm 46.8*.
`CCOC(=O)c1cnc2ccc(OC)cc2c1Nc1ccc2c(c1)OCCO2` gave NLRP3 yeast inh 22.2, tim10-1 inh 56.3*, V-ATPase pHluor -4.7, tim23-1 inh 48.1, NALP1 yeast inh 6.0, TIM10 inh 42.7*, tim10-1 conf 48.3* and tim10 confirm 14.4.
`CN(C(=O)COC(=O)CCC(=O)c1ccc(F)cc1)C1CCCCC1` gave NLRP3 yeast inh 19.1, tim10-1 inh 4.8, V-ATPase pHluor 2.7, tim23-1 inh 2.9 and TIM10 inh -8.7.
`O=[N+]([O-])c1cccnc1N1CCC(c2cc(-c3ccc(Cl)cc3)n[nH]2)CC1` gave NLRP3 yeast inh 19.1, tim10-1 inh 42.8*, V-ATPase pHluor -0.5, tim23-1 inh 13.7, NALP1 yeast inh 40.3*, TIM10 inh 48.9*, tim10-1 conf 37.0* and tim10 confirm 46.5*.
For O=C(Nc1ccc2nc(-c3ccco3)[nH]c2c1)c1cccs1 the results were NLRP3 yeast inh 9.0, tim10-1 inh 40.0, V-ATPase pHluor -3.9, tim23-1 inh 23.2, NALP1 yeast inh -64.8, TIM10 inh 65.5*, tim10-1 conf 18.1 and tim10 confirm -4.2.
Screening Cc1ccc(O)c(C2=NCCNC(C(F)(F)F)=C2)c1 returned NLRP3 yeast inh -2.6, tim10-1 inh -22.4, V-ATPase pHluor -3.7, tim23-1 inh -7.8, NALP1 yeast inh 16.2 and TIM10 inh 4.9.
NS(=O)(=O)c1ccc(CCNC(=O)c2cc(-c3ccc(Br)cc3)nc3ccccc23)cc1 was read as NLRP3 yeast inh 4.7, tim10-1 inh 23.9, V-ATPase pHluor -1.8, tim23-1 inh 6.8, NALP1 yeast inh 3.4 and TIM10 inh 4.4.
`Cn1c(SCC(=O)N2CCCC2)nc2ccccc21` gave NLRP3 yeast inh 8.2, tim10-1 inh -4.3, V-ATPase pHluor -3.2, tim23-1 inh -5.8, NALP1 yeast inh 7.0 and TIM10 inh -16.5.
For COc1ccc(C2CC2/C(=N/OC(=O)c2cccs2)c2ccccc2)cc1 (centres undefined) the results were NLRP3 yeast inh 27.7, tim10-1 inh 63.2*, V-ATPase pHluor 3.0, tim23-1 inh 45.4, NALP1 yeast inh 4.5, TIM10 inh 63.4*, tim10-1 conf 59.0* and tim10 confirm 63.9*.
Screening O=C(NN1C(=O)/C(=C\c2cccnc2)SC1=S)C(c1ccccc1)c1ccccc1 returned NLRP3 yeast inh 27.5, tim10-1 inh 45.5*, V-ATPase pHluor -1.0, tim23-1 inh 35.3, NALP1 yeast inh 13.6, TIM10 inh 40.3*, tim10-1 conf 39.2* and tim10 confirm -20.2.
For CCN(CC(=O)Nc1c(F)cccc1F)C(=O)C1CCN(C(=O)Nc2ccccc2)CC1 the results were NLRP3 yeast inh 0.4, tim10-1 inh -11.6, V-ATPase pHluor 2.6, tim23-1 inh -11.7 and TIM10 inh 3.2.
For CCOC(=O)C1CCCN(C(=O)c2sc3nc(-c4ccc(F)cc4)cn3c2C)C1 (centres undefined) the results were NLRP3 yeast inh 12.8, tim10-1 inh 52.7*, V-ATPase pHluor -2.3, tim23-1 inh 41.0, NALP1 yeast inh 7.6, TIM10 inh 55.7*, tim10-1 conf 48.3* and tim10 confirm 42.5*.
Screening O=C(/C=C/c1ccc(N2CCC(c3ccccc3)=N2)cc1)c1ccccc1 returned NLRP3 yeast inh -7.9, tim10-1 inh 41.3*, tim23-1 inh 11.8, NALP1 yeast inh -8.9, TIM10 inh 43.5*, tim10-1 conf 25.1 and tim10 confirm 24.5.
Screening Cc1ccc(Cl)cc1NC(=O)CCC(=O)NCc1ccco1 returned NLRP3 yeast inh 17.8, tim10-1 inh -8.8, V-ATPase pHluor -1.5, tim23-1 inh -9.6, NALP1 yeast inh -6.5 and TIM10 inh -10.4.
Screening Cc1ccc2cc(/C=C(\C#N)C(N)=O)c(N3CCCCC3)nc2c1 returned NLRP3 yeast inh 16.7, tim10-1 inh 41.6*, V-ATPase pHluor -1.3, tim23-1 inh 32.2, NALP1 yeast inh 24.8, TIM10 inh 46.1*, tim10-1 conf 17.7 and tim10 confirm 33.7*.
`N#CC1(C#N)[C@@H](C(=O)C23CC4CC(CC(C4)C2)C3)C12CCOCC2` gave NLRP3 yeast inh 21.7, tim10-1 inh 56.7*, V-ATPase pHluor 0.6, tim23-1 inh 30.9, NALP1 yeast inh 8.1, TIM10 inh 43.9*, tim10-1 conf 48.3* and tim10 confirm -6.5.
`COc1cc2c(cc1OC)C(COc1ccc(F)cc1)NCC2` (centres undefined) gave NLRP3 yeast inh 19.5, tim10-1 inh 43.2*, V-ATPase pHluor -4.9, tim23-1 inh 32.8, NALP1 yeast inh 21.6, TIM10 inh 44.8*, tim10-1 conf 36.0* and tim10 confirm 41.7*.
O=[N+]([O-])c1ccc(-[n+]2ccc3ccccc3c2)c([N+](=O)[O-])c1 was read as NLRP3 yeast inh 10.1, tim10-1 inh 57.7*, V-ATPase pHluor -2.0, tim23-1 inh 49.1, TIM10 inh 49.8*, tim10-1 conf 51.7* and tim10 confirm 51.8*.
O=C(N/N=C/c1ccc([N+](=O)[O-])s1)C(O)c1ccccc1 (centres undefined) was read as NLRP3 yeast inh 6.4, tim10-1 inh 33.9, V-ATPase pHluor 7.6, tim23-1 inh 34.5, NALP1 yeast inh 32.8 and TIM10 inh 25.4.
